# In PubChem BioAssay:
# Where “and” joins values, the source holds several entries; their conditions need not be identical. Identical values can stand only once. Calls of active or inactive are those of the source.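 The calls were made as follows, unless noted: active = inhibition at or above 50% relative to wild type and mutant plate controls; inactive = inhibition below 50%.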
# How the values were obtained:
# [1] = inhibitors of TNFa-induced NFkB p65 translocation, primary screen, imaging, HUVEC, MLSMR starter and 10KST1 sets (AID 438;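 active = inhibition above 20% together with a positive visual image hit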;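 also: compound added about 3h40 before a 20 min TNFalpha stimulation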;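 as to inhibition: signal is the nuclear over cytoplasmic p65 intensity ratio per well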); settings: HUVEC TNFa-induced p65 nuclear translocation; cell count: measured here: nuclei count (cytotoxicity indicator), at 2.08 µM; inhibition: at 2 µM, stronger effect = higher value, 0% TNFa-plus-vehicle, 100% no-TNFa wells
# [2] = inhibitors of E-selectin induction by TNFa, primary screen, imaging, HUVEC, immunofluorescence, MLSMR starter and 10KST1 sets (AID 487;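 active = visually confirmed hit in the image check and inhibition above 20%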;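 as to inhibition: signal is fraction of cell area covered by stained E-selectin grains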;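 as to nuclei count: 100% = median nuclei count of all wells on the same plate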); settings: HUVEC TNFalpha-induced E-selectin immunofluorescence imaging, at 2 µM; inhibition: stronger effect = higher value; nuclei count: measured here: cell number, toxicity
# [3] = DUSP6 inhibitors restoring Erk phosphorylation by chemical complementation, primary imaging in DUSP6-transfected HeLa (AID 609;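 active = compounds giving at least 50% inhibition in the cell-based MKP-3 phosphatase rescue imaging test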;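 as to inhibition: phospho-Erk level distribution per well compared with pooled transfected vehicle control wells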); settings: HeLa MKP-3 transfected, phospho-Erk imaging KS statistic, at 10 µM, cells stimulated with TPA for 15 min
# [4] = biological target: Dual specificity protein phosphatase 6 (Homo sapiens) (UniProt Q16828); assay: as above; settings: HeLa MKP-3 transfected, phospho-Erk imaging KS statistic; at 10 µM; stronger effect = higher value; cells stimulated with TPA for 15 min
# Chain of Dual specificity protein phosphatase 6 (Homo sapiens) (Q16828 whole entry, looked up): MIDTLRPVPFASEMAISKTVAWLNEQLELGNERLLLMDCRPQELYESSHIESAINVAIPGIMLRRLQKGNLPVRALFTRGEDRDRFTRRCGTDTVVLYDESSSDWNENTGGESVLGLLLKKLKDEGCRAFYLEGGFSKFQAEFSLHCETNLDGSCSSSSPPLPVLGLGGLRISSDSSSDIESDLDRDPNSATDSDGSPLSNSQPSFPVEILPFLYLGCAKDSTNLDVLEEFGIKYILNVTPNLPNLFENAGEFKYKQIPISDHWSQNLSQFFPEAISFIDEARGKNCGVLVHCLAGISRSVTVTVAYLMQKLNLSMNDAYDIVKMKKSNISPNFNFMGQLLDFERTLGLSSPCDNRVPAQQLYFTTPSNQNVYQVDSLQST
# [5] = biological target: Voltage-gated potassium channel subunit beta-2 (Rattus norvegicus) (UniProt P62483); assay: KvBeta enzyme negative modulators, primary screen, biochemical, NADPH fluorescence (AID 622;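 active = fluorescence slope higher than the sample average by over 3 SD, cut at about -0.22 in these data, passing the limit was not always enough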;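 also: slope of raw intensity against log time taken from 70 to 1610 s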); settings: recombinant KvBeta, 4-cyanobenzaldehyde reduction, at 10 µM, stronger effect = higher value
# Chain of Voltage-gated potassium channel subunit beta-2 (Rattus norvegicus) (P62483 whole entry, looked up): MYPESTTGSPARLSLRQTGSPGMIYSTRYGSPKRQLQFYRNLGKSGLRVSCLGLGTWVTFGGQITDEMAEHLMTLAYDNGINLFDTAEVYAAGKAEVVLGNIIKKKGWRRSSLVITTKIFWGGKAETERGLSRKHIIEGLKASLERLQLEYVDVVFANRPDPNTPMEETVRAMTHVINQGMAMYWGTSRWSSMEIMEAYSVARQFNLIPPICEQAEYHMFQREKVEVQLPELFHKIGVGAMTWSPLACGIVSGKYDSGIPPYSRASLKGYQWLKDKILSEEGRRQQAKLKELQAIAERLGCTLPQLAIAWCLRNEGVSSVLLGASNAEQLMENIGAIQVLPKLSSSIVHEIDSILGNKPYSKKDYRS
# [6] = biological target: Voltage-gated potassium channel subunit beta-2 (Rattus norvegicus) (UniProt P62483); assay: KvBeta positive modulators, primary screen, biochemical, NADPH fluorescence (AID 623;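 active = NADPH fluorescence slope more negative than the mean of all samples by about 3 SD, 99.7% confidence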;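 also: fluorescence intensity change per second fitted from 20 to 320 s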); settings: Recombinant KvBeta, NADPH fluorescence decrease slope, 10 min; at 10 µM; stronger effect = lower value
# [7] = biological target: Muscarinic acetylcholine receptor M4 (Homo sapiens) (UniProt P08173); assay: compounds altering M4/GIRK thallium flux, either direction, primary screen, M4 allosteric agonist project, cell-based, HEK293 M4/GIRK, BTC-AM (AID 625;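 active = fluorescence slope after compound addition differing from the mean of all tested samples at 99.7% confidence, mostly higher but some lower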;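 also: thallium influx through GIRK channels coupled to M4 in HEK293 cells with BTC-AM dye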); settings: at 10 µM, actives lie on both sides
# Chain of Muscarinic acetylcholine receptor M4 (Homo sapiens) (P08173 whole entry, looked up): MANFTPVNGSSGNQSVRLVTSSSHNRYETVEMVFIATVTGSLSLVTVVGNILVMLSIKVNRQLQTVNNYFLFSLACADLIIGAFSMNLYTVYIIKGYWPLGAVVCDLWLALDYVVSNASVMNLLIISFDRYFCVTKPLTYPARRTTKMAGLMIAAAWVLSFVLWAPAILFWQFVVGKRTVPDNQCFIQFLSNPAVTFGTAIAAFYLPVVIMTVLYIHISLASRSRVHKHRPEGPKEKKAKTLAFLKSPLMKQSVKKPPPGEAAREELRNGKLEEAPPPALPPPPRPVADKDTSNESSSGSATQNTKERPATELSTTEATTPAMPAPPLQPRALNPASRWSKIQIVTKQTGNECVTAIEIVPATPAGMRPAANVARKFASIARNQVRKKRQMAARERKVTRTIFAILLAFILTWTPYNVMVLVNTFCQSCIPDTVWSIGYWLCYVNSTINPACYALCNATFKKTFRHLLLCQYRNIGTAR
# [8] = inhibitors of larval lipid processing in zebrafish, primary screen, whole organism, PED6 fluorescence, gall bladder and intestine (AID 686;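 active = a full or partial loss of lipid-probe fluorescence in the fish gall bladder, intestine or both, judged by eye; inactive = no fluorescence loss, or compound toxic to the fish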;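 also: larvae 5 to 7 days old with five fish per well; signal comes from phospholipase A2 cleavage of quenched PED6 carried via bile; overnight exposure to compound and PED6 before scoring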); settings: Zebrafish larvae PED6 lipid processing, fluorescence scoring; screened at 20 µM (by protocol)
# [9] = inhibitors of Chlamydomonas gravitaxis, primary screen, whole organism, Chlamydomonas reinhardtii, WT vs cilia-less mutant, absorbance, 96-well (AID 463189); settings: OD600 absorbance, 2 days, at 10 µM, stronger effect = higher value;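 also: 0% = wild type cc124 cells in DMSO and 100% = ciliumless bld1 mutant cells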
# [10] = biological target: Alpha-2C adrenergic receptor (Homo sapiens) (UniProt P18825); assay: modulators of alpha2C/GIRK thallium flux, primary screen, cell-based, HEK293 alpha2C/GIRK1/2 (AID 624;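 active = fluorescence slope after compound addition differing from the mean of all screened samples at 99.7% confidence, in either direction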;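 also: slope of fluorescence ratio to pre-addition baseline per second over 15 to 24 s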); settings: thallium flux BTC fluorescence, at 10 µM, actives lie on both sides
# Chain of Alpha-2C adrenergic receptor (Homo sapiens) (P18825 whole entry, looked up): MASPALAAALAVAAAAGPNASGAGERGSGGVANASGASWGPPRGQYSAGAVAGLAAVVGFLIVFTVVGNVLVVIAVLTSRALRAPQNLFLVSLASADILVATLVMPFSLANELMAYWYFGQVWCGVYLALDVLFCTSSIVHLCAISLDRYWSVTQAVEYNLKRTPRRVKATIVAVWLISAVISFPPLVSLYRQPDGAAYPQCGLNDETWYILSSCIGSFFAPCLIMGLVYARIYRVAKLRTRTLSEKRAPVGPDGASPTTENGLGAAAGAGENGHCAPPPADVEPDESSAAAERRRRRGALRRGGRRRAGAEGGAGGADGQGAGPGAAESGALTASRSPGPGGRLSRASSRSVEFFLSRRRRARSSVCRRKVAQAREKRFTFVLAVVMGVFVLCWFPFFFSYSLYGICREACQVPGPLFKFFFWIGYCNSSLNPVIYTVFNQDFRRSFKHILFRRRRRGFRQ
# [11] = inhibitors of mutant huntingtin aggregation, primary screen, imaging, exon1htt(103Q)mCFP cells, high-content imaging (AID 483;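 active = visual image review flags a hit and inhibition of aggregation exceeds 20%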;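 also: compound exposure lasted 3 days before fixation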;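 as to nuclei count: percent of the per-plate median nuclei count of sample wells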); settings: exon1htt(103Q)mCFP cell line, aggregate imaging, at 2 µM; inhibition of aggregation: stronger effect = higher value; nuclei count: measured here: cell count, toxicity
# [12] = inhibitors of Sendai virus-induced IRF3 signaling, primary screen, TLR/RLR signaling modifier project, cell-based, Sendai virus stimulus, luciferase, 10K MLSCN set (AID 602276;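 active = inhibition at or above 50% at 10 µM; inactive = inhibition below 50%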;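 also: firefly luciferase from ISG56 promoter only with Renilla not read in this screen; 0% = Sendai virus plus DMSO and 100% = medium plus DMSO without virus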); settings: HEK293 RL24 IRF3 luciferase reporter, at 10 µM, stronger effect = higher value
# [13] = inhibitors of poly I:C-induced TLR3 signaling, primary screen, cell-based, poly I:C stimulus, luciferase, 10K MLSCN set (AID 602277;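 active = inhibition of the reporter signal at or above 50%; inactive = inhibition below 50%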); settings: HEK293-TLR3 RL24 IRF3 luciferase reporter, at 10 µM, stronger effect = higher value
# [14] = measured here: cell density z-score
# [15] = measured here: nuclear c-Myc green intensity z-score
# [16] = measured here: nuclear pErk red intensity z-score, stronger effect = higher value
Compound,cell count [1],inhibition [1],inhibition [2],nuclei count [2] [%],"z-score [3, 14]","z-score [3, 15]","z-score [3, 16]",inhibition [4],fluorescence slope [5],NADPH fluorescence slope [6],fluorescence slope [7],outcome [8],inhibition [9],slope [10],inhibition of aggregation [11],nuclei count [11] [%],inhibition [12],inhibition [13]
O=C1CCC(=O)N1CN(Cc1ccco1)CN1C(=O)CCC1=O,512,-4.8% (inactive),-33.2% (inactive),158,2.24,-1.47,0.89,37.7% (inactive),-0.376 (inactive),-1.3e-05 (inactive),0.00674 (inactive),inactive,13.2% (inactive),–,–,–,–,–
CCOC(=O)C1(c2nc(N)cs2)COC(=O)C1 (stereo unspecified),529,-7.1% (inactive),15.9% (inactive),110,1.01,1.47,-1.03,16% (inactive),-0.497 (inactive),-5e-05 (inactive),0.00548 (inactive),inactive,-13.2% (inactive),–,–,–,–,–
CCCSc1nnc2n(C)c(=O)c3c4c(sc3n12)CCC4,376,-2.9% (inactive),-11.1% (inactive),83.1,-0.271,-0.0406,0.896,9.42% (inactive),-0.501 (inactive),-7.9e-05 (inactive),0.00582 (inactive),inactive,62% (active),–,–,–,–,–
CCOC(=O)C(CC(=O)O)N1CCCCC1 (stereo unspecified),485,-6.2% (inactive),-40.2% (inactive),89.2,-1.03,1.55,-0.781,3.5% (inactive),-0.367 (inactive),4.4e-05 (inactive),–,inactive,-13.4% (inactive),0.00418 (inactive),–,–,–,–
O=C(O)C1CSC(CCc2ccccc2)N1 (stereo unspecified),633,-7.7% (inactive),-34.8% (inactive),140,-0.486,0.112,1.29,7.83% (inactive),-0.459 (inactive),-0.000276 (inactive),–,inactive,8.25% (inactive),0.00538 (inactive),–,–,–,–
CCCc1nc(NC2CCCCC2)c(C#N)c2c1COC(C)(C)C2,517,-11.1% (inactive),-55.9% (inactive),114,-0.306,-0.0962,-0.825,-3.95% (inactive),-0.492 (inactive),-6.5e-05 (inactive),0.00613 (inactive),inactive,-12.9% (inactive),–,–,–,–,–
COC(=O)C1=C(C)N=C2SC(C)C(=O)N2C1c1ccc(C(=O)OC)cc1 (stereo unspecified),746,-2.4% (inactive),-42.3% (inactive),164,0.938,-0.219,-3.03,9.61% (inactive),-0.448 (inactive),-4.8e-05 (inactive),0.00486 (inactive),inactive,1.12% (inactive),–,–,–,–,–
CCN1CCc2c(C#N)c(NCc3ccccc3)nc(NCCO)c2C1,534,-12% (inactive),-113% (inactive),151,0.614,-1.73,-1.03,-5.81% (inactive),-0.398 (inactive),-3.2e-05 (inactive),0.00361 (inactive),inactive,-0.503% (inactive),–,–,–,–,–
CC1(C)CC(=O)C2=C(C1)OC(N)=C(C#N)[C@@]21C(=O)N(CC(N)=O)c2ccccc21,375,-8% (inactive),-63.6% (inactive),114,0.0987,0.575,-0.037,-3.95% (inactive),-0.464 (inactive),-2e-05 (inactive),0.00604 (inactive),inactive,-3.87% (inactive),–,–,–,–,–
CCOC(=O)C1/C(=N\O)CC(C)(O)C(C(=O)OCC)C1c1ccc(OC)c(OC)c1 (stereo unspecified),573,-0.9% (inactive),-36% (inactive),149,0.422,-0.512,-0.582,1.98% (inactive),-0.416 (inactive),-5.9e-05 (inactive),0.0045 (inactive),inactive,1.71% (inactive),–,–,–,–,–
Nc1nonc1C(=O)NCCN=Cc1cc(Cc2ccccc2)cc(Br)c1O,537,-4.9% (inactive),49.5% (inactive),156,-0.875,1.06,0.686,-1.98% (inactive),-0.41 (inactive),-6.3e-05 (inactive),0.00522 (inactive),inactive,-5.78% (inactive),–,–,–,–,–
CCCCc1c(C)c2ccc(OCC(C)=O)cc2oc1=O,647,-10% (inactive),51.6% (inactive),90.6,-2.59,0.867,-5.29,47.6% (inactive),-0.472 (inactive),-3.8e-05 (inactive),0.00708 (inactive),inactive,-0.273% (inactive),–,–,–,–,–
CC1CN(C2CCN(C(=O)c3ccccc3)CC2)CC(C)O1 (stereo unspecified),391,-25.6% (inactive),–,174,1.48,-0.00638,-0.737,-0.159% (inactive),-0.395 (inactive),-3.8e-05 (inactive),–,inactive,4.48% (inactive),0.00679 (inactive),–,–,–,–
CC1(C)Cc2c(c(-c3ccccc3)[nH]c(=O)c2C#N)CS1,499,-15.7% (inactive),-47.8% (inactive),131,1.65,-1.74,-0.608,14.7% (inactive),-0.426 (inactive),-2.8e-05 (inactive),0.0044 (inactive),inactive,-6.24% (inactive),–,–,–,–,–
N#C/C(C(=O)NCc1ccccc1)=C1\SC(CCO)C(=O)N1c1ccccc1 (stereo unspecified),501,-3.4% (inactive),-97.3% (inactive),120,0.0433,1.04,-2.12,5.42% (inactive),-0.429 (inactive),-1.4e-05 (inactive),0.00513 (inactive),inactive,-13.8% (inactive),–,–,–,–,–
Cc1ccc(Cn2ncc3c(N4CCN(c5ccc(C)cc5)CC4)ncnc32)cc1,548,-0.1% (inactive),2.9% (inactive),164,0.777,0.779,1.42,17.8% (inactive),-0.39 (inactive),-5.3e-05 (inactive),0.00638 (inactive),inactive,-10.9% (inactive),–,–,–,–,–
CC(=O)OCC(=O)[C@@]1(O)CC[C@H]2[C@@H]3CCC4=CC(=O)CC[C@]4(C)[C@H]3C(=O)C[C@@]21C,–,–,-92.4% (inactive),97.4,-1.29,-1.69,0.158,3.59% (inactive),-0.477 (inactive),-6.1e-05 (inactive),–,–,9.11% (inactive) and 28.9% (inactive),0.00575 (inactive),16.5% (inactive),99.5,3.98% (inactive),27.5% (inactive)
